Laboratory results published in the supplement of paper PMC6555819.

How the values were obtained:
Assay in all cases: PBM binding z-score (relative to random genomic background probes); higher = stronger binding; sequences stand for … in GC…GCGATTGACAGCGTAGAATGAAGG
[1] = system: RARb homodimer (NR concentration 270 nM)
Summary of the method: (§1)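 For binding z-scores, the reference was random background probes on custom Agilent 4×180K protein-binding microarrays. These arrays were incubated 1 h with ligand-free nuclear receptor dimers in PBS pH 7.4, 2% milk, 0.02% Triton X-100, 1 mM DTT, 0.2 mg/mL BSA and 0.4 mg/ml salmon testes DNA. Fluorescence was scanned after antibody detection of each partner (one per run) and regression-normalized.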

[2] = system: RARg:RXRa (NR concentration 270 nM, RXRa partner concentration 90 nM)
Summary of the method: as §1

[3] = system: RARg homodimer (NR concentration 270 nM)
Summary of the method: as §1

[4] = system: RXRa DBDmut IVT, anti-RXR (DBD mutation: RXRa K156A/R161A, NR concentration 90 nM)
Summary of the method: as §1

[5] = system: RXRa homodimer (NR concentration 180 nM)
Summary of the method: as §1

[6] = system: THRa:RXRa (NR concentration 90 nM, RXRa partner concentration 90 nM)
Summary of the method: as §1

[7] = system: THRa homodimer (NR concentration 90 nM)
Summary of the method: as §1

[8] = system: VDR homodimer (NR concentration 270 nM)
Summary of the method: as §1

Sequence | PBM binding z-score [1] | PBM binding z-score [2] | PBM binding z-score [3] | PBM binding z-score [4] | PBM binding z-score [5] | PBM binding z-score [6] | PBM binding z-score [7] | PBM binding z-score [8]
TCATATAGGTAAACAAGTGAAAGTCCGTAAGTTA | 0.321 | 0.396 | 0.548 | 1.76 | 1.12 | 0.265 | 0.0631 | 0.508
ATCTTTAGGTAAGACTCAGTTCAGTGAAGAACGC | 0.715 | 0.526 | 0.533 | 0.843 | 0.131 | 1.28 | 0.881 | 1.44
CGAACTAGGTCAGAACAGGACACTGAAGGATGAT | 2.12 | 2.35 | 3.35 | 0.629 | 1.37 | 4.03 | 0.473 | 0.123
CGCCCAAGGTCAAAGGTCAGTGAAGAGATGACGG | 5.66 | 8.68 | 8.27 | 3.9 | 10 | 4.83 | 2.31 | 3.24
TTACCAAGGTGACAGGTCGTTGATGCACGCCTTG | 1.52 | 1.37 | 1.17 | 0.0135 | 1.61 | 2.19 | 1.19 | 0.797
ACAGACAGGTGATGAAGGTTACTCAGGCTATCAT | 1.16 | 0.777 | 0.687 | 0.104 | 0.748 | 0.904 | 0.139 | 0.291
GCTAGCAGGCCATTCGGGTCACTCAATGACGGGC | 2.3 | 1.85 | 1.92 | 0.641 | 1.81 | 3.09 | 1.75 | 1.2
TTTTGTAGATCAAGCAGGTTAAGAAAGCCTGAGT | 0.054 | -0.111 | -0.119 | -0.757 | 0.19 | 0.502 | -0.555 | 0.443
TCGAGTACGTTACCAATGGGGCATTCAGCTTTCT | 0.0384 | -0.336 | -0.335 | 3.13 | -0.358 | -0.315 | -0.201 | 1.2
AGTCAAAGTTCATCTAGGTAACGGAAGATATGCT | 4.04 | 5.6 | 6.13 | 4.58 | 4.85 | 3.33 | 0.388 | 5.59
ACAGACAAGTGATGAAGGTAACTCAGGCTATCAT | 0.0016 | -0.0454 | 0.277 | -0.483 | 0.153 | 0.639 | -0.0791 | -0.536
AATACAGGGTCAATAGGCCAGAGTAGGTACGAAT | 3.5 | 5.29 | 4.37 | 2.4 | 4.89 | 3.03 | 0.474 | 2.13
ATCTCTAGGTAAAAGTTCATTGAATCCCGAGGAT | 2.65 | 2.61 | 2.06 | 1.89 | 2.82 | 1.87 | 0.281 | 3.33
